Screening data as filed in PubChem BioAssay.
Many of the other results were omitted from the sample, so hits are more common in it than they were.
VHR inh color = blocks the human dual specificity phosphatase VHR1; P51452; recombinant VHR phosphatase, colorimetric substrate read-out; AID 1992; 0.7% of 50,000 active; inhibition, % at 20 µM; in the data active = inhibition above about 60%
Target sequence (P51452 whole entry, looked up): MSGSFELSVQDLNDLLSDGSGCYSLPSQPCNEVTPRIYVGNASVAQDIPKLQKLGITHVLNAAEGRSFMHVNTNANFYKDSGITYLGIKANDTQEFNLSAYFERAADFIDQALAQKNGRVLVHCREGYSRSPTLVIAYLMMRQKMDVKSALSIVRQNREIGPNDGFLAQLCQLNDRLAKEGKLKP
Active calls of the source: *.

`CC1=C(C(=O)OCCc2ccccc2)C(c2ccccc2OC(C)C)CC(=O)N1` (centres undefined) gave VHR inh color -4.9.
CCOc1cc(/C=C2\SC(=S)N(Cc3ccccc3)C2=O)ccc1OCc1ccc([N+](=O)[O-])cc1 was read as VHR inh color 4.6.
For Cc1ccc(N=Cc2c(O)n(-c3ccccc3C)c(=O)[nH]c2=O)cc1 the results were VHR inh color -13.2.
Screening CCOc1cc(C(=O)Nc2c(C)cc(C)cc2C)cc(OCC)c1OCC returned VHR inh color -6.2.
`Cn1c(=O)c2c(nc(N/N=C/c3ccccc3Cl)n2Cc2ccccc2)n(C)c1=O` gave VHR inh color -7.6.
COc1ccccc1C/C(N)=N/OC(=O)c1ccco1 was read as VHR inh color 96.4*.
`O=C(COc1ccc(Cl)cc1)Nc1ccccc1C(F)(F)F` gave VHR inh color -1.6.
`CCOC(=O)C1=C(C)N=c2s/c(=C\c3ccc(Cl)cc3)c(=O)n2C1c1ccc2c(c1)OCO2` (centres undefined) gave VHR inh color -17.3.
N#Cc1cc2c(nc1SCC(=O)Nc1ccc(S(N)(=O)=O)cc1)CCCC2 was read as VHR inh color -8.1.
`C#CC(C)(C)NC(=O)CN(c1cc(C)ccc1C)S(=O)(=O)c1ccccc1` gave VHR inh color -4.9.
For OC(CN1CCOCC1)c1ccc(Br)cc1 (centres undefined) the results were VHR inh color 1.3.
Screening Cc1ccc(CN2CCN(/N=C/c3ccccc3C)CC2)cc1 returned VHR inh color -4.8.
Screening CCC1CCc2c(sc(NC(=O)c3ccc(Br)o3)c2C(=O)OC)C1 (centres undefined) returned VHR inh color -14.5.
For Cc1ccc(NC(=O)c2ccc(OCC(C)C)cc2)c(C)c1 the results were VHR inh color 6.3.
Screening Cc1ccc(N=Cc2cccc(O)c2O)cc1I returned VHR inh color -14.4.
For CCOC(=O)C1=C(O)/C(=C/c2ccc(-c3ccccc3)cc2)SC1=Nc1ccc(OC)cc1 the results were VHR inh color 114.6*.
`COC(=O)c1ccc(/C=C2\C(=O)NC(=S)N(c3ccc(Br)cc3C)C2=O)cc1` gave VHR inh color 9.2.
`CCOC(=O)c1c(NC(=O)COc2cc(C)ccc2C(C)C)sc(C(C)=O)c1C` gave VHR inh color -23.6.
For COc1ccc(S(=O)(=O)N(CC(=O)Nc2cccc(C(F)(F)F)c2)Cc2ccccc2)cc1 the results were VHR inh color 1.6.
For COc1ccccc1C/C(N)=N/OC(=O)c1ccc(I)cc1 the results were VHR inh color 4.2.
COc1ccc(C(C)N(C)CCC(c2ccccc2)c2ccccc2)cc1OC (centres undefined) was read as VHR inh color -13.8.
CCCOc1cccc(C(=O)Nc2cccc(C(=O)Nc3ccccc3C(=O)O)c2)c1 was read as VHR inh color -11.9.
For Cc1cc(Br)ccc1N1C(=O)/C(=C/c2ccc(N(C)C)cc2)C(=O)NC1=S the results were VHR inh color 69.1*.
`CCOC(=O)c1c(C)nn(Cc2ccccc2)c1N` gave VHR inh color 5.7.
`CCc1cc2c(cc1C(=O)c1ccccc1)OCCO2` gave VHR inh color -10.2.
`CC(C)(C)c1ccc(C(=O)Nc2ccc(NC(=O)COc3ccccc3[N+](=O)[O-])cc2)cc1` gave VHR inh color -1.2.
`CC1=CC(=NS(=O)(=O)c2ccc(C)cc2)C=C(C)C1=O` gave VHR inh color 25.4.
CCOC(=O)c1c(N)sc2c1CCN(Cc1ccccc1)C2 was read as VHR inh color 95.7*.
Screening O=C1NN(c2ccc(Cl)c(Cl)c2)C(=O)/C1=C/c1cccc([N+](=O)[O-])c1 returned VHR inh color 78.4*.
`Cc1ccc(C(=O)NNC(=O)C2CCCO2)cc1` (centres undefined) gave VHR inh color -1.0.
`Cc1ccc(N2CC(C(=O)Nc3cccc(C)n3)CC2=O)cc1` (centres undefined) gave VHR inh color 4.6.
Cc1cc(C)c2oc(-c3ccc(C)c(NC(=O)c4cccc([N+](=O)[O-])c4C)c3)nc2c1 was read as VHR inh color 2.4.
`O=C1NN(c2ccc(Cl)c(Cl)c2)C(=O)/C1=C/c1cccc(Br)c1` gave VHR inh color 32.0.
CCOC(=O)c1c(NC(=O)c2ccco2)sc2c1CCC(CC)C2 (centres undefined) was read as VHR inh color 73.3*.
For CCOC(=O)c1c(NC(=O)C2C3CCC(O3)C2C(=O)O)sc2c1CCC(CC)C2 (centres undefined) the results were VHR inh color -0.1.
Screening CC1(C)CC(=O)C(C2(O)C(=O)Nc3ccc(Br)cc32)CO1 (centres undefined) returned VHR inh color -10.9.
Screening O=C1NC(=S)N/C1=C/c1ccc(O)c(Br)c1 returned VHR inh color -7.1.
CCCOC(=O)c1c(N)sc2c1CCC2 was read as VHR inh color 8.1.
Screening Cc1cccc(OCC(=O)Nc2ccccc2C(F)(F)F)c1 returned VHR inh color -21.5.
Cc1cc(=O)[nH]c2cc(-c3ccccc3)nn12 was read as VHR inh color 97.2*.
`COc1ccc(NC(=O)CCCOc2ccc(Cl)cc2Cl)c(OC)c1` gave VHR inh color -2.4.
For O=C(Nc1ccccc1C(F)(F)F)c1ccc(-c2cc(Cl)ccc2Cl)o1 the results were VHR inh color 112.3*.
Screening CCOc1cc(/C=C2\SC(N)=NC2=O)cc(Br)c1OS(=O)(=O)c1ccc([N+](=O)[O-])cc1 returned VHR inh color -12.0.
For CC(C)Oc1ccccc1C1CC(=O)Nc2c1cc(Br)c1ccccc21 (centres undefined) the results were VHR inh color 108.2*.
`O=C(Nc1ccc(NC(=O)c2ccc(-c3ccc(Cl)cc3Cl)o2)cc1)c1ccccc1` gave VHR inh color -12.8.
For O=C1NN(c2ccc(Cl)c(Cl)c2)C(=O)/C1=C/c1cc([N+](=O)[O-])ccc1O the results were VHR inh color -5.5.
For O=C1c2ccccc2CCC1C1(O)C(=O)Nc2ccccc21 (centres undefined) the results were VHR inh color -1.0.
For CCOC(=O)c1c(NC(=S)Nc2ccc(C)cc2)sc2c1CCN(Cc1ccccc1)C2 the results were VHR inh color 68.5*.
For Cc1ccc(P(=O)(CCCO)c2ccc(C)cc2)cc1 the results were VHR inh color -0.6.
`Cc1cc2[nH]c(=O)cc(-c3ccccc3)n2n1` gave VHR inh color -13.2.
For Cc1ccc([N+](=O)[O-])cc1NC(=O)C1C2C3CCC(C3)C12 (centres undefined) the results were VHR inh color 6.3.
`COC(=O)C1=CN(CCc2ccccc2)C=C(C(=O)OC)C1c1ccc(OC)c(OC)c1` gave VHR inh color -10.0.
For O=C(N/N=C/c1ccc(F)cc1)c1cc(Cl)cc(Cl)c1O the results were VHR inh color 6.1.
CCOC(=O)c1c(NC(=O)c2ccccc2)sc2c1CCN(Cc1ccccc1)C2 was read as VHR inh color 52.9.
For O=C(/C=C/c1ccco1)NC(=S)NCc1ccccc1 the results were VHR inh color 74.6*.
For COc1ccc(S(=O)(=O)/N=C2C=C/C(=N\S(=O)(=O)c3ccc(OC)cc3)C=C/2Cl)cc1 the results were VHR inh color -16.5.
CC(=O)c1ccc(NC(=O)c2ccc(-c3ccc(Cl)cc3Cl)o2)cc1 was read as VHR inh color -0.1.
`COc1ccc(/C=N\N2CCN(c3ccccc3)CC2)c(OC)c1OC` gave VHR inh color 10.0.
Cc1ccc(/C=C2\C(=O)NC(=S)N(c3ccc(Br)cc3C)C2=O)o1 was read as VHR inh color 82.2*.
CC(=O)c1cccc(NC(=O)c2cccc(OCc3ccccc3)c2)c1 was read as VHR inh color 111.5*.
For S=C(NCCN1CCOCC1)Nc1cccc(Cl)c1 the results were VHR inh color 11.5.
`COc1ccccc1C/C(N)=N/OC(=O)c1ccccc1Br` gave VHR inh color -1.3.
